{
  "source": "PubChem BioAssay AID493205",
  "about": "(National Center for Advancing Translational Sciences (NCATS), 2011)",
  "note": "The list shows a part of the results. Where a call stands in place of a potency, no number is given. Results filed as inconclusive are left out. The source made the active and inactive calls. Calls follow the shape of the dose curve; as a rule, active = well fitted inhibition curve with a large enough effect; inconclusive = small, poorly fitted or top-dose-only effect, or effect the other way; inactive = no such curve, though single readings can be large or run the other way.",
  "data": [
    {"molecular_target": "Muscleblind-like protein 1 (Homo sapiens) (UniProt Q9NR56)", "sequence (Q9NR56 whole entry, looked up)": "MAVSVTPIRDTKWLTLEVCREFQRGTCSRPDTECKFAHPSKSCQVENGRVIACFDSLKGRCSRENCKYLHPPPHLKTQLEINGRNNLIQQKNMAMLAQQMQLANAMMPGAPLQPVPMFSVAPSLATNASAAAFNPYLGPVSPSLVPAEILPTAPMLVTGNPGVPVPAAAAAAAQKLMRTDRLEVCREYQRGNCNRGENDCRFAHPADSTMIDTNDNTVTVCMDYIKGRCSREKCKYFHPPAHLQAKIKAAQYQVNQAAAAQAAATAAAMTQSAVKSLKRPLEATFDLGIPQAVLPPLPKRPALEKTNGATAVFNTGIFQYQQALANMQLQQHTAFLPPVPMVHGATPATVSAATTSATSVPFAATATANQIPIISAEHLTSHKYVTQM", "assay": "qHTS Assay for Inhibitors of MBNL1-poly(CUG) RNA binding: Initial hit validation in AlphaScreen assay for MBNL1-(CUG)12 binding", "settings": "AlphaScreen MBNL1-His / biotin-(CUG)12 binding; series mostly up to 57.7 µM", "text": "NIH Chemical Genomics Center [NCGC] NIH Molecular Libraries Probe Production Centers Network [MLPCN] MLPCN Grant: R03 MH087421-01 Assay Submitter (PI): Charles Thornton NCGC Assay Overview: Expanded CTG repeats in the 3' untranslated region of the DM protein kinase (DMPK) gene causes type I myotonic dystrophy (DM1). DM1 is a multi-systemic disease with a prevalence of 1/7000. Clinical features include myotonia, progressive muscle weakness and wasting, cardiac arrhythmia, insulin resistance, hypersomnolence, cataracts, and other symptoms. The pathogenic effect of expanded CTG repeats stems from deleterious effects of the mutant transcript. CUGexp mRNA accumulates in nuclear foci and sequesters proteins of the muscleblind family, of which MBNL1 is the most common family member in skeletal muscles. The binding interaction between MBNL1 and CUGexp tracts leads to deregulation of alternative splicing and is therefore a key molecular step in the pathogenesis of DM1. […]\nNCGC Assay Protocol Summary: This is a proximity-based binding assay with MBNL1-His and Biotin-(CUG)12 RNA. […] The AC50 values were determined from concentration-response data modeled with the standard Hill equation Assay buffer: 20mM HEPES, 110mM KCl, 10mM NaCl, 2mM MgCl2, 2mM CaCl2, 5mM DTT, 0.1% BSA, 0.05% Tween 20 1536-well assay protocol for the MBNL1-(CUG)12 binding assay: (1) Add 2 ul/well 20nM MBNL1-His, 20nM Biotin-(CUG)12 (2) Add 23 nL compounds in DMSO solution. […] (3) Add 1 ul of Nickel-coated AlphaScreen acceptor beads (6.25 ng/ul final concentration) (4) Incubate 30 min at room temperature (5) Add 1 ul of Streptavidin-conjugated AlphaScreen donor beads (6.25 ng/ul final concentration) (6) Incubate 60 min at room temperature (7) Detect the assay plate in a EnVision plate reader (PerkinElmer) with AlphaScreen protocol Keywords: mytonic dystrophy type I, DM1, muscleblind like 1, MBNL1, CUG expansion, protein-RNA binding inhibitor, high throughput screening, MLSMR, MLSCN, NIH Roadmap, qHTS and NCGC", "values": [
      {"smiles": "COc1ccc(Cc2n[nH]c(=S)n2NC(=O)Nc2ccc(C)cc2)cc1", "Potency": "inactive"},
      {"smiles": "CCOC(=O)c1c(C)[nH]c2c1-c1ccccc1C(=O)C2=O", "Potency": "4.11 µM (active)"},
      {"smiles": "COc1cccc(NC(=O)Cn2cnc3sc(C)c(S(=O)(=O)N4CCN(C)CC4)c3c2=O)c1", "Potency": "inactive"}
    ]}
  ]
}
